Rows were chosen to be rich in hits. Some 2.4% of all compounds tested hit in one or more screens of this group.
LT uptake inh = inhibitors of anthrax lethal toxin internalization; Cells, anthrax lethal toxin internalization, FRET ratio (460/530); Potency, µM (titrated, usually from 40 µM), without a hit: at the top dose activity change, negative = inhibition, actives largely listed as inhibitors; 70,000 tested, 0.67% active; AID 912; note: % is set by controls: 0 for no effect and ±100 for the full control effect; nearly all actives have a fitted effect of over 50% in size
AmpC det inh = inhibitors of E. coli AmpC beta-lactamase with detergent | purified AmpC, nitrocefin hydrolysis with detergent | 71,000 tested, 0.09% active | AID 584 | Potency, µM (series often up to 28.7 µM), inactives show at the top dose activity change, negative = inhibition; active = well fitted curve in the direction sought with a large enough effect; inconclusive = small, poorly fitted or top-dose-only effect; note: % is set by controls: 0 for no effect and ±100 for the full control effect
Target sequence (P00811 whole entry, looked up): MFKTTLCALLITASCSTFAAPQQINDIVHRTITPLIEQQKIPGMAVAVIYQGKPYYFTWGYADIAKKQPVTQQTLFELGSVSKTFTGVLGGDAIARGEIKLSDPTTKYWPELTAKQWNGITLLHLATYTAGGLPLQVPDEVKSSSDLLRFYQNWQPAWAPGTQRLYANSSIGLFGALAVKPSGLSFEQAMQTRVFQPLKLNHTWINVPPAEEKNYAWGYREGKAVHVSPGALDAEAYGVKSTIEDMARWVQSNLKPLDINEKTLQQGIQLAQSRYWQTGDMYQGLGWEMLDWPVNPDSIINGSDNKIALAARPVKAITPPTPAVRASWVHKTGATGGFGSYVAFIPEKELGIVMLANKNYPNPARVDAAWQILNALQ
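E. coli AmpC (5.3 nM) in 20 mM phosphate pH 7.0 with 0.01% Triton X-100, preincubated 15 min RT with compound; nitrocefin (2 uL of 800 uM stock) hydrolysis followed by 480 nm absorbance every 20 s over 4 min.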
AmpC inh no det = inhibitors of E. coli AmpC beta-lactamase without detergent | AmpC nitrocefin hydrolysis, absorbance 480 nm, no detergent | AID 585 | 71,000 tested, 1.8% active | Potency, µM (highest dose often 28.7 µM), for inactives: at the highest dose activity change, negative = inhibition | P00811; note: % of control where 0% means no effect
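AmpC, 20 mM phosphate pH 7.0; 15 min cpd preinc, RT; start with nitrocefin (800 uM stock); A480 kinetic read, 20 s intervals, 4 min. No-enzyme wells = negative control.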
Prx2 Sm inh = Schistosoma mansoni Prx2 inhibition; Potency, µM; 65,000 tested, 0.07% active; AID 448; S. mansoni Prx2 activity coupled to TGR/GSH (TGR is thioredoxin glutathione reductase), NADPH fluorescence loss, qHTS
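Activity is read as the drop in NADPH fluorescence (365/450 nm), recorded every 30 sec for 8 min after H2O2 addition. Prx2 is coupled to TGR-driven NADPH oxidation through glutathione, in phosphate buffer pH 7.4.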
* = called active by the depositor; [ ] = another dose, or the depositor's remark. Unless noted, calls come from the whole dose curve. Potency is the fitted concentration of half-maximal effect.

How did CCCCCCCCCCCCCCCCCCNC(=O)OC[C@@H](COP(=O)([O-])OCC[n+]1ccsc1)OC do in these assays?
LT uptake inh: -1%; AmpC det inh: -3%; AmpC inh no det: 31%; Prx2 Sm inh: >57

What do the screens show for `Nc1ccn([C@@H]2CC[C@H](CO)O2)c(=O)n1`?
LT uptake inh: 1%[3.58 µM]; AmpC det inh: -4%[12.8 µM]; AmpC inh no det: 0%[12.8 µM]; Prx2 Sm inh: >57

How did O=C(CSc1nnc(-c2ccccc2)o1)N1CCN(c2ccccc2)CC1 do in these assays?
LT uptake inh: inconclusive; AmpC det inh: -4%; AmpC inh no det: 13µM*[single pt active]; Prx2 Sm inh: >57

How did O=C(Cn1nc(Cc2cccnc2)c2ccccc2c1=O)N1CCC2(CC1)OCCO2 do in these assays?
LT uptake inh: 11%; AmpC det inh: 1%; AmpC inh no det: -6%; Prx2 Sm inh: >57

What do the screens show for `COc1cccc(C2CC(c3ccccc3OC)n3ncnc3N2)c1` (stereo unspecified)?
LT uptake inh: 12%; AmpC det inh: 16%; AmpC inh no det: 4µM*[single pt active]; Prx2 Sm inh: >57

What do the screens show for `CCN1CCN(c2ncc(C(=O)Nc3ccccc3C(=O)OC)c3ccccc23)CC1`?
LT uptake inh: 10µM*; AmpC det inh: -1%; AmpC inh no det: 132%; Prx2 Sm inh: >57

Results for COc1ccc(-n2c(Cc3cc(=O)[nH]c(=O)[nH]3)nnc2SCc2ccccc2)cc1 ?
LT uptake inh: 3%; AmpC det inh: 10%; AmpC inh no det: 4µM*[single pt active]; Prx2 Sm inh: >57

What do the screens show for `CCNc1ncc2nc(-c3ccccc3)c(=O)n(CCC#N)c2n1`?
LT uptake inh: inconclusive; AmpC det inh: 1%; AmpC inh no det: 12%; Prx2 Sm inh: >57

What do the screens show for `NC[C@@H]1O[C@@H](O[C@H]2[C@@H](O)[C@H](O[C@@H]3[C@H](O)[C@H](N)C[C@H](N)[C@H]3O[C@@H]3O[C@@H](CO)[C@H](O)[C@H](O)[C@@H]3N)O[C@H]2CO)[C@H](N)[C@H](O)[C@@H]1O`?
LT uptake inh: -5%; AmpC det inh: 0%; AmpC inh no det: 2%; Prx2 Sm inh: >57

What do the screens show for `CCS(=O)(=O)N1CCC[C@H]2CN3CCc4cc(OC)ccc4[C@@H]3C[C@@H]21`?
LT uptake inh: 0%; AmpC det inh: 0%; AmpC inh no det: 26%; Prx2 Sm inh: >57

How did CCOC(=O)c1cnc2c(C#N)c(C)nn2c1-c1ccccc1 do in these assays?
LT uptake inh: -10%; AmpC det inh: 10%; AmpC inh no det: 4µM*[single pt active]

How did CC1CCN(c2nncc3ccccc23)CC1 do in these assays?
LT uptake inh: -3%; AmpC det inh: -2%; AmpC inh no det: 2%; Prx2 Sm inh: >57

What do the screens show for `Cn1c(C(=O)N2CCN(c3ccc(F)cc3)CC2)cc2c(=O)n(C)c3ccccc3c21`?
LT uptake inh: -2%; AmpC det inh: 10%; AmpC inh no det: 10%; Prx2 Sm inh: >57

How did COCCNC(=O)c1cc2c(=O)n(C)c3ccccc3c2n1C do in these assays?
LT uptake inh: -8%; AmpC det inh: 15%; AmpC inh no det: 4µM*[single pt active]; Prx2 Sm inh: >57

Results for COc1cccc(NC2SC(=O)N(c3ccccc3)C2=O)c1 (stereo unspecified) ?
LT uptake inh: -18%; AmpC det inh: 8%; AmpC inh no det: 4µM*[single pt active]; Prx2 Sm inh: >57

How did Cc1cc(C)cc(NS(=O)(=O)c2ccc3[nH]cc(C(=O)NCc4ccco4)c(=O)c3c2)c1 do in these assays?
LT uptake inh: inconclusive; AmpC det inh: -2%; AmpC inh no det: 13µM*[single pt active]; Prx2 Sm inh: >57

What do the screens show for `Cc1cc(NC(=O)C2CCCN(S(=O)(=O)c3c(C)noc3C)C2)n[nH]1` (stereo unspecified)?
LT uptake inh: inconclusive; AmpC det inh: 11%; AmpC inh no det: 4µM*[single pt active]; Prx2 Sm inh: >57

Results for Cc1cc(N2CCOCC2)nc2ccc(NC(=O)C3CCC(C)CC3)cc12 (stereo unspecified) ?
LT uptake inh: -2%; AmpC det inh: -2%; AmpC inh no det: 100%; Prx2 Sm inh: >57

What do the screens show for `O=C1C(Cl)=C(Sc2nnc3c4ccccc4c4ccccc4c3n2)C(=O)c2ccccc21`?
LT uptake inh: -5%[8 µM]; AmpC det inh: -3%[5.75 µM]; AmpC inh no det: -23%[5.75 µM]; Prx2 Sm inh: >57

What do the screens show for `COC(=O)c1nc2n(n1)C(c1cccc(Cl)c1)C1=C(CCCC1=O)N2` (stereo unspecified)?
LT uptake inh: -4%; AmpC det inh: 11%; AmpC inh no det: 4µM*[single pt active]; Prx2 Sm inh: >57

How did COc1cccc(NS(=O)(=O)c2nc3nc(C)cc(C)n3n2)c1 do in these assays?
LT uptake inh: 1%; AmpC det inh: 13%; AmpC inh no det: 4µM*[single pt active]; Prx2 Sm inh: >57

Results for O=C(O)CCCCCC[C@@H]1C(=O)NC(=O)N1CC[C@@H](O)C1CCCCC1 ?
LT uptake inh: 3%; AmpC det inh: -2%; AmpC inh no det: -2%; Prx2 Sm inh: >57

Results for COc1ccc(S(=O)(=O)Cc2ccc(C(=O)NCCc3ccc(S(N)(=O)=O)cc3)o2)cc1 ?
LT uptake inh: -11%; AmpC det inh: 11%; AmpC inh no det: -4%; Prx2 Sm inh: >57

Screening results: PubChem, National Center for Advancing Translational Sciences (NCATS)
